The list is not random: actives were taken first. Their share in the collection is about 10%.
CCT chaperon mod: High-Throughput Screening for Modulators of Cytosolic Chaperonin Activity. purified chaperonin ATPase assay, HTRF ADP detection, 30 min. actives 0.3% (n = 360,000). activity change, % (no concentration beside the values), hits read low; in the data active means activity change below about -30%
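First, chaperonin was dispensed at 40 nM or 20 nM final depending on batch activity. Next, compounds were pinned at 76 uM and ATP added at 10 uM. After 30 min at 37 °C, ADP detection reagents ran 30 min at ambient temperature.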
Mm-Cpn inhibitor: Inhibitors of TCP-1 ring complex (TRiC) of Methanococcus maripaludis (MmCpn): qHTS; Chaperonin Mm-Cpn (Methanococcus maripaludis); purified Mm-Cpn ATPase, ADP Transcreener TR-FRET; Potency, µM (series often up to 76.9 µM), for inactives: at the top dose activity, negative = inhibition, usual class: inhibitors; actives 0.031% (n = 330,000); further: potency means the concentration at half of the fitted maximal effect; nearly all actives have a fitted effect of over 80% in size
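Purified archaeal Mm-CPN (25nM final) preincubated 10 min at 37degC with compound, then 10uM ATP for 30 min at 37degC; ADP measured by HTRF Transcreener TR-FRET; buffer 30 mM TRIS pH 7.4, 100mM KCl, 5mM MgCl2, 1mM DTT.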
VDR inhibitor: Inhibitors of the vitamin D receptor (VDR): qHTS. Potency, µM, inactives show max response, negative = inhibition, usual class: inhibitors. Vitamin D3 receptor (Homo sapiens), P11473. AID 504847, 2011. VDR-SRC2-3 peptide fluorescence polarization, 2 h. actives 0.93% (n = 400,000); further: potency means the concentration at half of the fitted maximal effect
Target sequence (P11473 whole entry, looked up): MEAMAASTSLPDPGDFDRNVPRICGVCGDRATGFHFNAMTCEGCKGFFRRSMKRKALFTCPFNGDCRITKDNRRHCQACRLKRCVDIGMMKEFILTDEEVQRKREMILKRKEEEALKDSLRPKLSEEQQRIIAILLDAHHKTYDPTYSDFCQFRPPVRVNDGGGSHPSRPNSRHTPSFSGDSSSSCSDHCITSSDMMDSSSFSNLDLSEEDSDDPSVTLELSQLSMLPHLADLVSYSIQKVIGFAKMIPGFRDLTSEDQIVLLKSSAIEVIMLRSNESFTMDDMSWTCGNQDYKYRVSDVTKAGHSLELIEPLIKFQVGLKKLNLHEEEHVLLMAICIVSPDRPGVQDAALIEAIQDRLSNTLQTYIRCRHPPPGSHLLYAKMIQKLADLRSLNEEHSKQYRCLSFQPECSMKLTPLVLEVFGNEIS
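Compounds are added to VDR with labelled SRC2-3 coactivator peptide and held 2 h at room temperature. Inhibition of the VDR–peptide interaction is then read as a change in fluorescence polarization.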
Sfp inh: qHTS Assay for Inhibitors of Bacillus subtilis Sfp phosphopantetheinyl transferase (PPTase); 4'-phosphopantetheinyl transferase ffp (Bacillus subtilis), Q9F4F7; actives 3.5% (n = 310,000); Potency, µM, for inactives: largest response in the series, negative = inhibition, most hits filed as inhibitors; Biochemical Sfp PPTase activity, qHTS;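 further: the enzyme is Sfp with the accession as filed and its product quenches rhodamine fluorescence; potency means the concentration at half of the fitted maximal effect; 0% = enzyme reaction without inhibitor and -100% = no enzyme wells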
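Buffer: 50 mM Hepes-Na pH 7.6, 10 mM MgCl2, 0.01% Nonidet P-40, 0.01% BSA. Enzyme 15 nM, pre-exposed to compound 15 min; substrates then added and fluorescence change tracked over 30 min.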
PLK1 PBD block: qHTS for Inhibitors of PLK1-PDB (polo-like kinase 1 - polo-box domain): Primary Screen. Serine/threonine-protein kinase PLK1 (Homo sapiens), P53350. Plk1 PBD binding of FITC phosphopeptide, fluorescence polarization. Potency, µM, without a hit: max response, negative = inhibition, usual class: inhibitors. actives 2.8% (n = 360,000). AID 720504, 2013; further: potency means the concentration at half of the fitted maximal effect; series mostly up to about 57 µM; nearly all actives have a fitted effect of over 65% in size
G9a block: qHTS Assay for Inhibitors of Histone Lysine Methyltransferase G9a; Histone-lysine N-methyltransferase EHMT2 (Homo sapiens), Q96KQ7; G9a H3K9 monomethylation, AlphaScreen, 2 h; Potency, µM (series often up to 102 µM), for the others: at the highest dose activity, negative = inhibition, usual class: inhibitors; actives 8.8% (n = 350,000); AID 504332, 2011; further: potency means the concentration at half of the fitted maximal effect; nearly all actives have a fitted effect of over 75% in size
Target sequence (Q96KQ7 913-1193 limits assumed): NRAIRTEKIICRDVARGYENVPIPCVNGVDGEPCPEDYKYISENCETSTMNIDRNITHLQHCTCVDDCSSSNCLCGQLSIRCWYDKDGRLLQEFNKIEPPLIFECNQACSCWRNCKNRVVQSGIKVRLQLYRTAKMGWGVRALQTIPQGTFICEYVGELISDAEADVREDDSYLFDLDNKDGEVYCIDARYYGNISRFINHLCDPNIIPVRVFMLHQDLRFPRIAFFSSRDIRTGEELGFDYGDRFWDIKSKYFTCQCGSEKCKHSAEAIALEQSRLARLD
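G9a (20 nM) preincubated 15 min RT with compounds, then 500 nM biotinylated H3K9 peptide and 20 uM SAM added; 2 h RT reaction. Monomethyl-H3K9 product detected by AlphaScreen with anti-H3K9me1 antibody, streptavidin donor and anti-rabbit IgG acceptor beads.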
* hit, by the source's call; ? = inconclusive; nt = not tested or not shown; [ ] = remark or other dose. Unless noted, the call rests on the fitted dose curve; in most records, active means well fitted curve in the direction sought with a large enough effect; inconclusive means small, poorly fitted or top-dose-only effect, or another doubt; inactive means no such curve, though single readings can be large; an effect the other way counts as inactive or inconclusive. Unless noted, on the % scale 0 is the no-effect control and ±100 the full control effect.

SMILES	CCT chaperon mod	Mm-Cpn inhibitor	VDR inhibitor	Sfp inh	PLK1 PBD block	G9a block
CCN1C(=O)/C(=C\N(C)C)NC1=S	-2	-3%	-14%	4%	2%	-5%[59 µM]
Cc1ccc(-c2cn3c(n2)sc2cc(C(=O)N4CCCCC4)ccc23)cc1	nt	nt	-5%	nt	nt	-28%[59 µM]
Cc1cccc(N(CC(=O)NC2CCCC2)C(=O)CS(=O)CC(=O)Nc2ccc3c(c2)OCO3)c1C (stereo not given)	2	0%	0%	-12%	-16%	7.9µM*
CC1=NN(C(C#N)c2ccccc2)C(c2ccccc2)C1 (stereo not given)	1	2%	-2%	-29%	5%	nt
Cc1nc(-c2ccc(Cl)cc2)sc1CCNC(=O)c1ccc(C(F)(F)F)cc1	nt	nt	3%	nt	nt	10%[59 µM]
COc1ccccc1NC(=O)CN1CCN(C2c3ccccc3-c3ccccc32)CC1	-2	1%	0%	?	1%	nt
CC(NC(=O)CN1c2cccc3cccc(c23)S1(=O)=O)c1ccccc1 (stereo not given)	-1	nt	nt	nt	-11%	nt
COc1cc(-c2csc(N3CCOCC3)n2)cc(OC)c1OC	-2	2%	-4%	?	-4%	56µM*
CC(C)(C)OC(=O)N1CCC(c2c(C(=O)N3CCN(c4ccccn4)CC3)cnn2-c2cccc(F)c2)CC1	nt	nt	10%	nt	nt	-23%[59 µM]
CN(CC(=O)NCCc1ccc(F)cc1)Cc1ccc(Br)cc1	0	0%	9%	19%	-5%	54%
CCOC(=O)C1=C(C)N=c2s/c(=C/c3ccc(OCC(=O)O)cc3)c(=O)n2C1c1ccc(F)cc1 (stereo not given)	-1	-2%	71µM*	79µM*	?	?
Cc1ccc(S(=O)(=O)Nc2nc(C)c(C(=O)NN)s2)cc1	-2	0%	-10%	-8%	-2%	nt
CN(C)/C=N/C(=S)Nc1ccccc1Cl	-3	-1%	-16%	50µM*	-14%	?
Cc1noc(C)c1-c1nccc(NCCN2CCOCC2)n1	nt	nt	-6%	6%	nt	-2%[0.501 µM]
COC(=O)c1scc(-c2ccc(C)cc2)c1S(=O)(=O)Nc1cc(C)ccc1OC	nt	nt	14%	nt	nt	-16%[59 µM]
N#Cc1c(NC(=O)CCC(=O)O)sc2c1CCCC2	-2	1%	-1%	0%	-16%	-3%[12.7 µM]
Cc1cccc(/C=N/n2c(-c3ccncc3)n[nH]c2=S)c1	0	0%	-7%	?	-23%	1µM*
Cc1cc(=O)[nH]c(N/N=C/c2sccc2C)n1	1	-3%	12%	13µM*	-5%	?
NC(=S)c1ccc[n+]([C@@H]2O[C@@H](COP(=O)([O-])OP(=O)(O)OC[C@H]3O[C@@H](n4cnc5c(N)ncnc54)[C@H](OP(=O)(O)O)[C@@H]3O)C(O)C2O)c1 (stereo not given in full)	nt	nt	1%	nt	nt	7.9µM*
Cc1ccc(C2=CSC3=NNC4(CCCCC4)NN23)cc1	-1	-3%	-8%	-6%	-23%	?
COc1ccc(Cl)cc1Nc1sc(C(=O)c2ccccc2)c(N)c1C(=O)Nc1ccccc1	nt	nt	-17%	nt	nt	16µM*
N#C/C(=C\c1ccccc1)C(=O)Nc1sc2c(c1C(N)=O)CCC2	nt	nt	-5%	nt	nt	-4%[59 µM]
COc1ccc(-c2csc3ncnc(N4CCN(C(=O)c5ccco5)CC4)c23)cc1	-1	-5%	-11%	nt	-15%	50µM*
O=S(=O)(c1ccccc1)N1CCC(c2ccncc2)CC1	nt	nt	13%	nt	nt	7%[59 µM]
Cc1ccc(C(=O)Nc2ccc(Br)cc2)cc1S(=O)(=O)N1CCOCC1	nt	nt	-2%	nt	nt	7%[59 µM]
SMILES	CCT chaperon mod	Mm-Cpn inhibitor	VDR inhibitor	Sfp inh	PLK1 PBD block	G9a block
COc1ccc(NC(=O)Cn2nnc(C(=O)NCc3ccc4c(c3)OCO4)c2N)c(OC)c1	-1	2%	-29%	-14%	21µM*	7%[59 µM]
COc1cccc(NC(=O)CSc2nnc(Cc3cccs3)n2-c2ccc(C)cc2)c1	-4	1%	-1%	13%	-7%	-37%[59 µM]
N#Cc1cnc(NN)nc1	-1	1%	-5%	6.3µM*	-11%	50µM*
Cc1[nH]ccc(=O)c1Cc1c(Cl)cccc1Cl	-1	0%	2%	6%	1%	2%
O=C(/C=C/c1ccccc1O)c1ccco1	2	1%	?	2%	-17%	-18%
CCCCOc1ccccc1NC(=O)c1ccc(=O)[nH]c1	0	2%	-21%	14%	30µM*	-22%
Cc1cc(C)cc(N=Cc2[nH]c3ccc(Br)c(Cl)c3c2O)c1	0	0%	-22%	-10%	4%	13µM*
c1ccc2c(c1)N1CCCN=C1N2CCN1CCCCC1	0	?	-12%	11%	27µM*	?
CSc1ccc(-c2nc(O)c3cnccn23)cc1	1	-6%	-13%	-3%	-16%	40µM*
O=C(NCc1cccnc1)c1ccc(Cl)c(S(=O)(=O)Nc2ccccc2C(=O)NCc2cccnc2)c1	0	0%	-9%	11%	-6%	45µM*
COc1ccccc1NS(=O)(=O)c1cc(N2Cc3ccccc3C2=N)ccc1N1CCOCC1	2	-2%	-6%	?	21µM*	14µM*
Cc1ccc(CC(=O)Nc2ccncc2)cc1	0	-19%	-17%	5%	-9%	50µM*
CC(C)(C)OC(=O)N1CCC(c2nnc(SCc3ccccc3F)o2)CC1	nt	nt	-2%	nt	nt	13%[59 µM]
CCOc1ccc(NC(=O)c2oc3ccccc3c2NC(=O)Cc2ccc(F)cc2)cc1	nt	nt	4%	nt	nt	7%[59 µM]
CCn1c(-c2cc(-c3ccccc3OC)nc3ccccc23)n[nH]c1=S	-3	?	-22%	-14%	-7%	2.8µM*
S=c1[nH]c2cc(Cl)ccc2s1	1	0%	-4%	-6%	1.9µM*	1.8µM*
CC1(C)COC(c2cc([N+](=O)[O-])ccc2Cl)=N1	-2	-2%	5%	8%	0%	3%[59 µM]
Cc1ccc(C)c(Nc2nc3c(S(=O)(=O)c4ccc(Br)cc4)nnn3c3ccsc23)c1	nt	nt	-3%	nt	nt	18µM*

Screening data: PubChem BioAssay, National Center for Advancing Translational Sciences (NCATS)
